# PubChem BioAssay (NCI)
# Values joined by “and” are separate entries in the source; they are usually repeats but may differ in a detail not shown here. Equal values may be shown once. The panel holds about 83,000 compounds, 20% with a hit somewhere; the sample as a whole holds those more often.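 48-hour exposure, single concentration, 96-well plates; percent growth endpoint where 0 means no net growth. Active: below 10.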 A number with no mark means an inactive call. Active and inactive are the calls of the source.
# System: MCF7 breast
# Assay: NCI-60 one-dose screen, 48 h (100 = growth as untreated, 0 = no growth, -100 = all killed)
# Details: 10 µM unless noted
row,Compound,growth
1,O=C(CSc1nnc(-c2ccc(-c3nc4ccccc4[nH]3)cc2)o1)Nc1ccc(Br)cc1,9.69% (active)
2,COc1ccc2c(c1)N=c1c-2cc2c(O)[nH]c(=S)n2c1=O,34.6%
3,CN(C(=O)CN1C(=O)/C(=C/c2ccco2)SC1=S)C1CCS(=O)(=O)C1 (stereo not given),91.1%
4,CCOc1ccc2[nH]c(=O)c(C(c3nnnn3CC3CCCO3)N3CCN(Cc4ccccc4)CC3)cc2c1 (stereo not given),92.4%
5,N#CC1=C(c2cccs2)Nc2c(c(-c3ccccc3)nn2-c2ccccc2)C12C(=O)Nc1ccc(Cl)cc12 (stereo not given),15.1%
6,COc1ccc(-c2nc3ccccc3n2CC(=O)N=Nc2c(O)[nH]c3ccc(OC)cc23)cc1,58.1%
7,O=C(NC(=S)N1CCN(c2ncnc3c2cnn3-c2ccccc2)CC1)c1ccc(Br)cc1,49.8%
8,COc1c(B(O)O)cc(F)cc1-c1nc2ccc3[nH]ncc3c2c2c1COCC2,44.7%
9,CC1=C(C(=O)Nc2ccccc2)C(c2cccc(Cl)c2Cl)n2c(nc3ccccc32)N1 (stereo not given),24.6%
10,CC(Nc1ncnc2ccc(-c3ccc4oc(N)nc4c3)cc12)c1ccccc1 (stereo not given),-73.1% (active)
11,CNc1nc2ccccc2n2c(-c3ccc(O)c(O)c3)cnc12,4.34% (active)
12,COc1cc(/C=C/C(=O)c2cnn(-c3cc(=O)[nH]c4ccc(Br)cc34)c2C)cc(OC)c1OC,-46% (active)
13,COc1ccc(/C=C/C(=O)c2ccc(OC)c(S(N)(=O)=O)c2)c(C(F)(F)F)c1,8.35% (active)
14,COc1ccc(S(=O)(=O)Nc2ccc(-c3ccc4c(c3)NC(=O)/C4=C\c3ccc[nH]3)cc2)cc1OC,-39% (active)
15,COC(=O)c1ccc(-c2c(-c3ccccc3)c(F)c3oc(C(=O)OC)c(N)c3c2-c2ccccc2)cc1,75.6%
16,O=C(COc1ccc(/C=C2/C(=O)Nc3ccc(Cl)cc32)cc1)Nc1ccc(Br)cc1,-26.9% (active)
17,O=C(CSc1nc2ccccc2c(=O)[nH]1)NNC(=O)c1ccccc1Cl,93.4%
18,COc1ccc2[nH]cc(-c3cc4nc(-c5cn(C)c6ncccc56)cc(N)n4n3)c2c1,-24.8% (active)

row,Compound,growth
1,COc1cc2cc(C(=O)N3C[C@@H](CCl)c4c3cc(OC(=O)N(CCC(=O)N3CCN(C)CC3)C3CCCCC3)c3ccccc43)[nH]c2c(OC)c1OC,-59.6% (active)
2,CC[C@]12C=CCN3CC[C@@]4(c5ccc(OC)cc5N(C)[C@H]4[C@@](O)(C(=O)OC)[C@@H]1OC(=O)CCCC[P+](c1ccc(F)cc1)(c1ccc(F)cc1)c1ccc(F)cc1)[C@@H]32,5.18% (active)
3,O=C(Nc1nc2ccc([N+](=O)[O-])cc2s1)Nc1ccccc1F,-0.503% (active)
4,O=C1C=CC(=CC=C2N(Cc3ccc4ccccc4c3)c3ccccc3N2Cc2ccc3ccccc3c2)C=C1,15.7% and 14.1%
5,O=c1[nH]c2ccccc2cc1COc1ccc(Nc2nccc(-c3ccc(Cl)cc3)n2)cc1,91.3%
6,CC1=C(C(=O)Nc2ccccc2)C(c2ccc3ccccc3c2)n2c(nc3ccccc32)N1 (stereo not given),9.9% (active)
7,O=C1CC(c2ccc(I)cc2)OC2C=Cc3ccccc3C12 (stereo not given),83.3%
8,COc1ccc(C(=O)/C=C/c2ccc3c(c2)OCCO3)cc1S(N)(=O)=O,23.2%
9,O=C(Cn1c(-c2ccccc2)nc2ccccc21)N=Nc1c(O)[nH]c2ccc(Br)cc12,-18.6% (active)
10,Cn1cc(-c2cc3nc(-c4cn(C)c5ncc(Br)cc45)cc(N)n3n2)c2cc(F)ccc21,27%
11,O=C1Nc2ccccc2/C1=C/C(=O)c1cc2ccccc2oc1=O,53.3%
12,CCC(=O)c1c2c(c3ccc4c5ccccc5ccc4n13)C(=O)c1ccccc1C2=O,54%
13,COc1ccc(C(=O)NNC(=O)CSc2nc3sc4c(c3c(=O)n2-c2ccc(Cl)cc2)CCCC4)cc1,63.5%
14,Cc1nc2sccn2c1-c1nnc(SCC(C)C)o1,37.5%
15,COc1ccc([C@H]2C(C(=O)c3ccc(Cl)cc3)C3(N[C@@H]2c2ccccc2)C(=O)Nc2ccccc23)cc1 (stereo not given in full),7.51% (active)
16,CN(C)CCCNC(=S)Nc1ccc(/C=C/c2ccc(Cl)cc2)cc1,-46.2% (active)
17,COc1ccc2[nH]c(=O)c(CSc3ccccc3Nc3nccc(-c4ccc(Cl)cc4)n3)cc2c1,7.48% (active)
